Drawing on ChEMBL document CHEMBL4513149, “CO-ADD screening of MMV (CH) - MMV compounds” (2021), this text covers Inhibition for 36 molecules.

What is called Inhibition is the relative decrease from the control value, in per cent.

Potency and affinity values are given separately.

The first test deals with Staphylococcus aureus. The settings on record: Concentration 20 uM; ASSAY_TEST Inhibition of Bacterial Growth; detection method Absorption (OD600); MEDIA CAMHB; plate type 384well; NBS; CORNING #3640; time 18 hr.
Take `COC(=O)c1c(NC(=O)c2c(F)c(F)c(F)c(F)c2F)sc2c1CCCCC2`: the Inhibition was found to be 13.36%.

Consider `O=C(NC1=NCCS1)c1sc2cc(F)ccc2c1Cl`, for which the Inhibition is listed as 2.69%.

On to `CCCn1nnc(NC(=O)COc2ccc(C3CCCCC3)cc2)n1`, for which the Inhibition amounted to 2.73%.

Consider `CC(C)(C)OC(=O)N1CCC(Cn2nc(-c3cnc4ccccc4c3)c3c(N)ncnc32)CC1`, for which the Inhibition was found to be 18.54%.

For `Cc1ccc2oc(-c3cc(NC(=O)Cc4ccccc4)ccc3Cl)nc2c1`, the Inhibition was 2.8%.

`O=C(C1CCN(c2nnc(-n3cccc3)s2)CC1)N1CCC(Cc2ccccc2)CC1`: the Inhibition was 17.77%.

Regarding `CS(=O)(=O)Cc1nc2ccccc2oc1=O`, the Inhibition was 30.23%.

Consider `CN1CCN(S(=O)(=O)c2ccc(-c3ccc4c(Nc5ncc(Cl)cn5)ccnc4c3)cc2)CC1`, for which the Inhibition is 23.03%.

Take `COc1ccc(C2=NN(C3CCCCCC3)C(=O)C2(C)C)cc1OCCCCOc1ccc(-c2nn[nH]n2)cc1`: the Inhibition was 39.77%.

For the molecule `O=C(NCCN1CCCC1)c1cc(NCCN2CCOCC2)nc2ccc(Cl)cc12`, the Inhibition is reported as 22.71%.

In the case of `Cc1cc(NCC(C)C)c2[nH]nc(-c3ccccc3)c2n1`, the Inhibition was 14.44%.

With `CCn1ncc2c(NC3CCOCC3)c(CNC(=O)c3ccnn3C)c(C)nc21`, the Inhibition is listed as 5.59%.

As to `Cc1cc(C)nc(-n2nc(C)cc2Nc2ccccc2)n1`, the Inhibition amounted to 9.46%.

With `CC(C)(C)C(=O)N(CCCCCCN1C[C@H](O)[C@@H](O)[C@H](O)[C@H]1CO)C1CCCCCC1`, the Inhibition is listed as -1.36%.

For `Cc1nc2ccccn2c1C(=O)NCc1ccc(Cl)cc1`, the Inhibition was 22.95%.

On to `CC(C)(C)c1ccc(N[C@@H]2CCCC[C@H]2NC(=O)c2ccco2)cc1`, for which the Inhibition was 7.06%.

Turning to `CC1(C)Cc2c(c(N3CCOCC3)nc3snc(Br)c23)CO1`, the Inhibition is given as 19.87%.

For the molecule `O=C1[C@@H](Oc2ccccc2)[C@@H](c2ccc(Cl)cc2)N1CCn1cnc2c(NCc3ccccc3)ncnc21`, the Inhibition is reported as -4.13%.

Turning to `COc1ccc(C2=NN(C3CCCCCC3)C(=O)[C@@H]3CC=CC[C@H]23)cc1OCCCCOc1ccc(-c2nnn[nH]2)cc1`, the Inhibition is recorded as 53.58%.

In the case of `O=C(c1cc2ccccc2o1)N1CCN(Cc2ccc3c(c2)OCO3)CC1`, the Inhibition came out at 8.69%.

In the case of `Cc1nc(-c2ccccn2)nc(NCCc2ccc(S(C)(=O)=O)cc2)c1Cl`, the Inhibition is given as 4.78%.

Take `CCc1ccc(C(NCc2nc(N)nc(N(C)C)n2)C(C)C)cc1` (configuration not stated): the Inhibition was 6.21%.

On to `CCCS(=O)(=O)N1CCC(CO)(Cc2ccccc2C(F)(F)F)CC1`, for which the Inhibition was 8.25%.

For `COc1ccc(-c2nc(-c3cccc(NC(=O)Cc4ccc(F)cc4)c3)no2)cc1OC`, the Inhibition is 22.17%.

For `O=C(Nc1ccccc1-c1nc2c(C(=O)O)cccc2o1)c1ccccc1`, the Inhibition is listed as 12.25%.

In the case of `COc1ccc(C2(C(=O)Nc3ccc(Br)cc3)CCCC2)cc1`, the Inhibition is on record as 18.94%.

Take `CNC(=O)C1Cc2c([nH]c3cc(Cl)ccc23)C2(CCN(CCc3ccccc3)CC2)N1` (configuration not stated): the Inhibition came to 24.47%.

Turning to `Cc1noc(C)c1COc1cccc(C(=O)N=c2[nH]cccc2C)c1`, the Inhibition was 21.93%.

`COc1ccc(N(CCc2cccc(C)n2)C(C)=O)cc1`: the Inhibition stood at 18.62%.

Consider `COc1ccccc1CNC(=O)c1cc(C2CC2)nc2c1cnn2C(C)C`, for which the Inhibition is 13.79%.

On to `CCC(=O)Nc1ccccc1C(=O)Nc1ccccn1`, for which the Inhibition was found to be 18.51%.

On to `Cc1cc2ccccc2n1CC(=O)N1CC(C(=O)N2CCCCC2)Oc2ccccc21` (configuration not stated), for which the Inhibition is reported as 16.51%.

Turning to `CCOc1ccc(-c2nc(CNCCc3ccc(F)cc3)cs2)cc1`, the Inhibition amounted to 30.74%.

Take `CNC(=O)CNc1nc(-c2ccccn2)nc2scc(-c3ccccc3)c12`: the Inhibition is on record as 11.27%.

Turning to `c1ccc(-c2[nH]c3ccccc3c2C(c2ccccn2)N2CCCC2)cc1` (configuration not stated), the Inhibition is on record as 7%.

As for `CN1CCN(S(=O)(=O)c2ccc(-c3ccc4c(Nc5ccc6nn[nH]c6c5)ccnc4c3)cc2)CC1`, the Inhibition is listed as 10.46%.

The next test has as its system Escherichia coli. To be noted: Concentration 20 uM; ASSAY_TEST Inhibition of Bacterial Growth; detection method Absorption (OD600); MEDIA CAMHB; plate type 384well; NBS; CORNING #3640; time 18 hr.
As to `COC(=O)c1c(NC(=O)c2c(F)c(F)c(F)c(F)c2F)sc2c1CCCCC2`, the Inhibition is recorded as 6.57%.

On to `O=C(NC1=NCCS1)c1sc2cc(F)ccc2c1Cl`, for which the Inhibition is -4.46%.

In the case of `CCCn1nnc(NC(=O)COc2ccc(C3CCCCC3)cc2)n1`, the Inhibition is reported as -2.31%.

As for `CC(C)(C)OC(=O)N1CCC(Cn2nc(-c3cnc4ccccc4c3)c3c(N)ncnc32)CC1`, the Inhibition was 10.38%.

Take `Cc1ccc2oc(-c3cc(NC(=O)Cc4ccccc4)ccc3Cl)nc2c1`: the Inhibition is given as 6.02%.

With `O=C(C1CCN(c2nnc(-n3cccc3)s2)CC1)N1CCC(Cc2ccccc2)CC1`, the Inhibition is 6.98%.

`CS(=O)(=O)Cc1nc2ccccc2oc1=O`: the Inhibition was 5.17%.

Take `CN1CCN(S(=O)(=O)c2ccc(-c3ccc4c(Nc5ncc(Cl)cn5)ccnc4c3)cc2)CC1`: the Inhibition was found to be 2.97%.

For `COc1ccc(C2=NN(C3CCCCCC3)C(=O)C2(C)C)cc1OCCCCOc1ccc(-c2nn[nH]n2)cc1`, the Inhibition was -0.89%.

Regarding `O=C(NCCN1CCCC1)c1cc(NCCN2CCOCC2)nc2ccc(Cl)cc12`, the Inhibition stood at 6.99%.

Turning to `Cc1cc(NCC(C)C)c2[nH]nc(-c3ccccc3)c2n1`, the Inhibition worked out at 8.23%.

On to `CCn1ncc2c(NC3CCOCC3)c(CNC(=O)c3ccnn3C)c(C)nc21`, for which the Inhibition worked out at 3.03%.

For the molecule `Cc1cc(C)nc(-n2nc(C)cc2Nc2ccccc2)n1`, the Inhibition was 5.87%.

As to `CC(C)(C)C(=O)N(CCCCCCN1C[C@H](O)[C@@H](O)[C@H](O)[C@H]1CO)C1CCCCCC1`, the Inhibition is on record as 4.68%.

As to `Cc1nc2ccccn2c1C(=O)NCc1ccc(Cl)cc1`, the Inhibition worked out at 5.6%.

As to `CC(C)(C)c1ccc(N[C@@H]2CCCC[C@H]2NC(=O)c2ccco2)cc1`, the Inhibition was found to be 10.16%.

On to `CC1(C)Cc2c(c(N3CCOCC3)nc3snc(Br)c23)CO1`, for which the Inhibition is 4.52%.

Take `O=C1[C@@H](Oc2ccccc2)[C@@H](c2ccc(Cl)cc2)N1CCn1cnc2c(NCc3ccccc3)ncnc21`: the Inhibition is reported as 1.08%.

On to `COc1ccc(C2=NN(C3CCCCCC3)C(=O)[C@@H]3CC=CC[C@H]23)cc1OCCCCOc1ccc(-c2nnn[nH]2)cc1`, for which the Inhibition is 1.88%.

Regarding `O=C(c1cc2ccccc2o1)N1CCN(Cc2ccc3c(c2)OCO3)CC1`, the Inhibition amounted to 11.22%.

Turning to `Cc1nc(-c2ccccn2)nc(NCCc2ccc(S(C)(=O)=O)cc2)c1Cl`, the Inhibition is on record as -2.55%.

Consider `CCc1ccc(C(NCc2nc(N)nc(N(C)C)n2)C(C)C)cc1` (configuration not stated), for which the Inhibition was 7.08%.

Take `CCCS(=O)(=O)N1CCC(CO)(Cc2ccccc2C(F)(F)F)CC1`: the Inhibition was -1.16%.

Take `COc1ccc(-c2nc(-c3cccc(NC(=O)Cc4ccc(F)cc4)c3)no2)cc1OC`: the Inhibition turned out to be 8.52%.

For the molecule `O=C(Nc1ccccc1-c1nc2c(C(=O)O)cccc2o1)c1ccccc1`, the Inhibition is listed as -2.2%.

Turning to `COc1ccc(C2(C(=O)Nc3ccc(Br)cc3)CCCC2)cc1`, the Inhibition was 6.87%.

On to `CNC(=O)C1Cc2c([nH]c3cc(Cl)ccc23)C2(CCN(CCc3ccccc3)CC2)N1` (configuration not stated), for which the Inhibition came to 9.53%.

Consider `Cc1noc(C)c1COc1cccc(C(=O)N=c2[nH]cccc2C)c1`, for which the Inhibition stood at 6.93%.

As to `COc1ccc(N(CCc2cccc(C)n2)C(C)=O)cc1`, the Inhibition came out at 6.06%.

For `COc1ccccc1CNC(=O)c1cc(C2CC2)nc2c1cnn2C(C)C`, the Inhibition is on record as -2.58%.

As for `CCC(=O)Nc1ccccc1C(=O)Nc1ccccn1`, the Inhibition worked out at 10.48%.

Turning to `Cc1cc2ccccc2n1CC(=O)N1CC(C(=O)N2CCCCC2)Oc2ccccc21` (configuration not stated), the Inhibition was determined as 10.52%.

As to `CCOc1ccc(-c2nc(CNCCc3ccc(F)cc3)cs2)cc1`, the Inhibition stood at 7.75%.

Take `CNC(=O)CNc1nc(-c2ccccn2)nc2scc(-c3ccccc3)c12`: the Inhibition is reported as 6.67%.

With `c1ccc(-c2[nH]c3ccccc3c2C(c2ccccn2)N2CCCC2)cc1` (configuration not stated), the Inhibition is recorded as 3.92%.

On to `CN1CCN(S(=O)(=O)c2ccc(-c3ccc4c(Nc5ccc6nn[nH]c6c5)ccnc4c3)cc2)CC1`, for which the Inhibition was -0.24%.
